We go through 52 molecules from PubChem BioAssay AID1347165 (National Center for Advancing Translational Sciences (NCATS), 2019).

Structures are written as SMILES. The campaign covered roughly 220,000 compounds. About 5,700 (2.6%) were called active. Not shown: some 18% with an inconclusive outcome. The sample holds actives, similar compounds and a random draw of the others, so the mix is not that of the screen. Unmarked numbers belong to inactive results. Calls come from the whole dose curve; as a rule, active = well fitted inhibition curve with a large enough effect; inconclusive = small, poorly fitted or top-dose-only effect; inactive = no such curve, though single readings can be large or run the other way.
Potency is the fitted concentration of half-maximal effect.

For this experiment, the target named is Lysine-specific demethylase 5B (Homo sapiens) (UniProt Q9UGL1). Kind of experiment: Primary screen for KDM5B Histone Demethylases FDH-coupled qHTS. For activity change, negative = inhibition: 0% is about no effect. Note: nearly all actives have a fitted effect of over 70% in size. As to conditions: FDH-coupled NADH fluorescence (FDH is formaldehyde dehydrogenase); series mostly up to 57.7 µM; activity change, negative = inhibition: at the top concentration. Summed up: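 Measured: NADH fluorescence change, 30 min, RT. System: KDM5BΔAP 200 nM final, H3K4me3 peptide, α-KG, Fe(II), ascorbate, NAD⁺ plus FDH, pH 7.5 HEPES. Compounds: titrated, 10 min pre-incubation with enzyme.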
Chain of Lysine-specific demethylase 5B (Homo sapiens) (Q9UGL1 whole entry, looked up): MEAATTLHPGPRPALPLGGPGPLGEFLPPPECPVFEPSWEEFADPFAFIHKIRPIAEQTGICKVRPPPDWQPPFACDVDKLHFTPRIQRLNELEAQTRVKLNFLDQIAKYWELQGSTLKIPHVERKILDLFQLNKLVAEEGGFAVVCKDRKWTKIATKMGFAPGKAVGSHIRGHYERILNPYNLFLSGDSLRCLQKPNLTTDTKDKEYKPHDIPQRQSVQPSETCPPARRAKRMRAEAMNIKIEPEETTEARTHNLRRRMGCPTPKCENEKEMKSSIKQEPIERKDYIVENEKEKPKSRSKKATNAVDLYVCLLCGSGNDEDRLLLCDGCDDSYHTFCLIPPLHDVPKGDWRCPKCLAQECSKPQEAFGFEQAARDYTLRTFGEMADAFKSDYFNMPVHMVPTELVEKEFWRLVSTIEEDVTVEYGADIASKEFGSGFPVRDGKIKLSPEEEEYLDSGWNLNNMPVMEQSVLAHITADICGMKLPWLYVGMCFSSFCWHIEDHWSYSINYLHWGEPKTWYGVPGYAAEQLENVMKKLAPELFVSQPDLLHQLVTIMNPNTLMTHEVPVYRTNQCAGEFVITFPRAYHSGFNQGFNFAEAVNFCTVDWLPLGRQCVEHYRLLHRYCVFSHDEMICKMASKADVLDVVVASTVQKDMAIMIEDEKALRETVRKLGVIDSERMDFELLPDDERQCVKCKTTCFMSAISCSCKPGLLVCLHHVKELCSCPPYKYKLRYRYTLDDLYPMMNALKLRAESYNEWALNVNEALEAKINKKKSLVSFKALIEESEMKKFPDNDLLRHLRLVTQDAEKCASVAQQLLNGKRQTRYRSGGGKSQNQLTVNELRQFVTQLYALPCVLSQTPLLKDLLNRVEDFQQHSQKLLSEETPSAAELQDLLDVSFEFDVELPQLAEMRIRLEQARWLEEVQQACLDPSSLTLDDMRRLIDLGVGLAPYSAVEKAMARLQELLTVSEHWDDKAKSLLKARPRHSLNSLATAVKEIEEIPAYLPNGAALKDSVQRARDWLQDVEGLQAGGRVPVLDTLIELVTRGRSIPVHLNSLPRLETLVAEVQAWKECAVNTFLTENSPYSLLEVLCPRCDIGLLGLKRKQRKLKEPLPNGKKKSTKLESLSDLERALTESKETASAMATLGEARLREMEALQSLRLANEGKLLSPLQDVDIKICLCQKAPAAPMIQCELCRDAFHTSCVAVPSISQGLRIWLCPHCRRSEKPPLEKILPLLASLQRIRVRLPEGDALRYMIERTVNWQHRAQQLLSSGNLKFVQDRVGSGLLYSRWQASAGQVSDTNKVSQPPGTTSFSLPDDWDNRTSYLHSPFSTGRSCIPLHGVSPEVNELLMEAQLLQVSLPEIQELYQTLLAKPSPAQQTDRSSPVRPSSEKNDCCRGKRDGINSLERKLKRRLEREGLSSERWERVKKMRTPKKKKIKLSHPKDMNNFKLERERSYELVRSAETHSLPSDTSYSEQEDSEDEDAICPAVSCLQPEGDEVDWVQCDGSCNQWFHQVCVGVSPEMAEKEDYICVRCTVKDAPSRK
For `Cc1ccc(C(=O)NC2CCN(c3cnn(CC4CC4)c(=O)c3)CC2)c(C)c1`, the “activity change, negative = inhibition” value is -10.1%. `O=C(c1n[nH]c(=O)c2ccccc12)N1CCCCCC1c1nnc(-c2ccccc2)o1` (configuration not stated): the “activity change, negative = inhibition” value was -0.997%.

With `NC(=O)c1cccc(-c2ncc3c(n2)OCCN(Cc2ccccc2)C3=O)c1`, the “activity change, negative = inhibition” value is -15.6% [at 86.2 µM]. In the case of `COCCn1c(C)nnc1-c1cc(-c2cccc(F)c2)ccn1`, the “activity change, negative = inhibition” value was 5.49% [at 86.2 µM].

For the molecule `O=C(c1cccc(C(F)(F)F)c1)N1CCC2(CC1)CC(O)CCO2` (configuration not stated), the “activity change, negative = inhibition” value was 25.6%. For `Cc1ccc(Cc2nn3c(SCC(=O)Nc4ccccc4C(F)(F)F)nnc3[nH]c2=O)cc1`, the “activity change, negative = inhibition” value was 0.896%. For `O=c1cc(N2CCOCC2)oc2c(Nc3cccc(Cl)c3)nccc12`, the “activity change, negative = inhibition” value is -13.9% [at 86.2 µM].

`Cc1ccc(CNC(=O)c2cc(=O)c3ccc(C)c(C)c3o2)cc1`: the “activity change, negative = inhibition” value is 13.1%. Turning to `O=C(c1nc(-c2ccsc2)c2cnccn12)N1CCCC1`, the Potency was 35.5 µM (active). `CC(C)NC(=O)NC(=O)CSc1nc(-c2ccco2)nc2ccccc12`: the “activity change, negative = inhibition” value was -18.9%. Consider `COc1cccc(CN2CCc3c(cc(C(=O)NCCN4CCCCC4)n3C)C2)c1`, for which the Potency is 22.4 µM (active).

As for `Brc1ccc(-c2noc(-c3ccccc3)n2)o1`, the “activity change, negative = inhibition” value is -21.5%.

As to `Cn1nc(CC(=O)Nc2cccc(Cl)c2)c2ccccc2c1=O`, the “activity change, negative = inhibition” value was -6.18%. The same measure, in the same setting: in the case of `Cc1cc(N2CCC(NC(=O)c3ccc(N(C)C)cc3)C2=O)ccc1F` (configuration not stated) it was 14%. The same measure, in the same setting: in the case of `OC(c1nc2ccc(F)cc2[nH]1)C(O)c1nc2ccc(F)cc2[nH]1` (configuration not stated) it was 22.8%; in that of `CCc1cccc(CC)c1NC(=O)C(C)Sc1ccc(C)cc1` (configuration not stated), 12.7%. `Cc1cn2nc(C(=O)Nc3ccc(F)cc3C)cc2c(N(C)Cc2ccccc2)n1`: the Potency is 20 µM (active).

Consider `COC(=O)c1ccc(C(=O)OCc2nc(N)c3ccccc3n2)cc1`, for which the “activity change, negative = inhibition” value is 8.43%. Still for that read-out and setting: in the case of `Cc1cccc(C(C)C)c1NC(=O)CSc1nnc(-c2cc(-c3ccccc3)n[nH]2)n1N` it was 21.3%. For the molecule `O=C(OCc1nc2ccccc2o1)c1cc(F)cc(F)c1`, the “activity change, negative = inhibition” value was -13%. Turning to `COc1ccc(Nc2cc3c(nc2-c2ccccc2)nc(C(=O)NCCN(C)C)n3C)cn1`, the Potency is 31.6 µM (active). Consider `CCc1ccc(CN(C)C(=O)c2ccc3oc(-c4cccc(F)c4)nc3c2)nc1`, for which the Potency was 28.2 µM (active). On to `Cn1c(SCC(=O)N2CCCC2)nnc1-c1ccc2c(c1)OCO2`, for which the “activity change, negative = inhibition” value was 23.9%.

With `CCOc1ccc(-c2cc3c(=O)n(CC(=O)NCc4ccc(OC)cc4)ccn3n2)cc1`, the “activity change, negative = inhibition” value is -6.91%. `Fc1ccc(-c2cnc3n[nH]c(-c4ccc5c(c4)OCO5)c3n2)cc1`: the “activity change, negative = inhibition” value is 4.47% [at 86.2 µM].

On to `COc1ccc(C23NCCN2C(=O)c2ccccc23)cc1` (configuration not stated), for which the “activity change, negative = inhibition” value is 34.4%.

Take `CN(C)C[C@@H]1CN(S(C)(=O)=O)C[C@H]1NC(=O)c1cccc(F)c1`: the “activity change, negative = inhibition” value is -22.8%.

Regarding `Cc1oc2ccn(Cc3ccccc3F)c(=O)c2c1C(=O)NCCCN1CCCCC1C` (configuration not stated), the “activity change, negative = inhibition” value is -32.9%. The same measure, in the same setting: in the case of `CC(C)c1ncc(Cl)c(C(=O)O)n1` it was 16.6%; in that of `S=C(NCCc1ccc(Cl)cc1)Nc1ccc(Oc2ccccc2)cc1`, 3.85%. The same measure, in the same setting: in the case of `Cc1cnc(C)c(N2CCN(C(=O)C3CCC(=O)N(CCc4cccc(F)c4)C3)CC2)n1` (configuration not stated) it was 0.442%. Regarding `COc1cc(NC(=O)CSc2nnc3ccc(-c4ccncc4)nn23)cc(OC)c1`, the “activity change, negative = inhibition” value was -1.83%.

`COc1ccc(CC(=O)Nc2ccc(C(=O)NC(C)(C)C)cc2)cc1`: the “activity change, negative = inhibition” value was 5.55%. Turning to `Cn1c(Oc2cccc(Cl)c2)nc2c1c(=O)n(Cc1ccc(F)cc1)c(=O)n2C`, the “activity change, negative = inhibition” value was 4.11%. For the molecule `c1ccc(-c2noc(-c3ccccc3OC3CCNC3)n2)cc1` (configuration not stated), the Potency was 20 µM (active). For `Cc1ccc(C(=O)N2CCN(c3oc(C4CC4)nc3C#N)CC2)c(C)c1`, the “activity change, negative = inhibition” value is 5.21%.

As for `O=C(NCCn1c(-c2ccccc2)nc2ccccc21)NCc1ccccc1`, the “activity change, negative = inhibition” value was -25.5%. Same read-out and setting: in the case of `CCCCN(CCCC)c1cccc(-c2cccc(N(CCCC)CCCC)c2)c1` it was -27.3%. Still for that read-out and setting: in the case of `CC(C)(C#N)C(=O)NCCc1ccc(OCc2ccccc2)cc1` it was 18%; in that of `Cc1cc(C)c(C(=O)Nc2ccccc2)c(SCC(=O)NC2CCCCC2)n1`, 6.57%. On the same count and under the same terms, in the case of `O=C(CSc1nc(-c2cccc(F)c2)[nH]c1-c1ccccc1)Nc1ccc2c(c1)OCO2` it was 20.7%; in that of `O=C(N[C@@H]1CN(Cc2cccnc2)C[C@H]1CO)c1cccnc1`, -2.06%.

In the case of `Cc1ccc(CNC(=O)Cn2c(=O)ccc3cc(S(=O)(=O)N4CCC(C)CC4)ccc32)o1`, the “activity change, negative = inhibition” value was -0.492%. For the molecule `COc1ccccc1C(=O)N1CCc2c(nc3cc(-c4ccccc4Cl)[nH]n3c2=O)C1`, the Potency is 22.4 µM (active).

Regarding `Cc1ccccc1C(=O)NCc1nnc2ccc(-c3ccccc3)nn12`, the Potency is 31.6 µM (active).

Turning to `Cc1cc2oc(=O)cc(CN3CCN(S(=O)(=O)c4ccc5c(c4)OCCO5)CC3)c2cc1C(C)C`, the “activity change, negative = inhibition” value was 9.68%. With `CC1CCN(c2ccc(NC(=O)Cn3c(-c4cscn4)nc4ccccc43)cc2)CC1`, the “activity change, negative = inhibition” value was -5.67%. On the same count and under the same terms, in the case of `CCOC(=O)N1CCN(Cc2cc(=O)oc3c(C)c(C)cc(C)c23)CC1` it was 7.55%; in that of `CCOc1ccccc1NC(=O)Cn1nnc(C(=O)NCc2cccs2)c1N`, 6.8%.

`CCOc1ccccc1CN1CCC2(CCN(C(=O)c3cccc(Cl)c3)CC2)Oc2ccccc21`: the Potency was 25.1 µM (active). For `CCOc1ccccc1C(=O)N[C@@H]1CN(c2ncccn2)C[C@H]1CO`, the Potency is 22.4 µM (active). For the molecule `O=C(O)CCC(=O)NC1CC2(CCN(C(=O)c3ccccc3)CC2)c2ccccc21` (configuration not stated), the “activity change, negative = inhibition” value is 9.24% [at 115 µM].
